# The entries come from a sample that favours hits as a whole.
# HT1080 IDH1KD tx: kills HT-1080 cells with IDH1 knockdown. HT-1080 IDH1 knockdown viability, ATP luminescence, 48 h. Potency, µM (doses to about 46.1 µM), for the others: at the top dose activity, negative = toxicity, usual class: cytotoxic. hit rate 2% among 360,000. AID 686971;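 further: potency means the concentration at half of the fitted maximal effect; 0% = DMSO wells and -100% = cell-free medium wells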
#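 After a 2 h attachment period, IDH1KD HT-1080 cells took pin-transferred compound for 48 h at 37 °C; ATP-based luminescence after 10 min room-temperature reagent incubation reported viability.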
# IL1B secr inh: inhibitors of inflammasome signaling (IL-1 beta secretion); hit rate 4.7% among 360,000; AID 743279; THP-1 LPS/ATP IL-1B secretion, AlphaLISA, 16 h; hits give low values; activity change, % at 57.5 µM; in the data active means activity change below about -50%; inconclusive means mostly about -30% to -49%
#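 Secreted IL-1B measured by AlphaLISA bead assay after 16 h compound exposure of THP-1 cells; compounds (final up to 57.5 uM) added 1 h before LPS (250 ng/mL) and ATP (1.25 mM) stimulation; lower signal means less secretion.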
# 12-LOX inh: blocks human arachidonate 12S-lipoxygenase; P18054; AID 1671190; Potency, µM (titrated, usually from 108 µM), for inactives: at the top dose activity change, negative = inhibition, usual class: inhibitors; hit rate 1.1% among 580,000; purified 12hLO, xylenol orange hydroperoxide absorbance; further: potency means the concentration at half of the fitted maximal effect
# Target sequence (P18054 whole entry, looked up): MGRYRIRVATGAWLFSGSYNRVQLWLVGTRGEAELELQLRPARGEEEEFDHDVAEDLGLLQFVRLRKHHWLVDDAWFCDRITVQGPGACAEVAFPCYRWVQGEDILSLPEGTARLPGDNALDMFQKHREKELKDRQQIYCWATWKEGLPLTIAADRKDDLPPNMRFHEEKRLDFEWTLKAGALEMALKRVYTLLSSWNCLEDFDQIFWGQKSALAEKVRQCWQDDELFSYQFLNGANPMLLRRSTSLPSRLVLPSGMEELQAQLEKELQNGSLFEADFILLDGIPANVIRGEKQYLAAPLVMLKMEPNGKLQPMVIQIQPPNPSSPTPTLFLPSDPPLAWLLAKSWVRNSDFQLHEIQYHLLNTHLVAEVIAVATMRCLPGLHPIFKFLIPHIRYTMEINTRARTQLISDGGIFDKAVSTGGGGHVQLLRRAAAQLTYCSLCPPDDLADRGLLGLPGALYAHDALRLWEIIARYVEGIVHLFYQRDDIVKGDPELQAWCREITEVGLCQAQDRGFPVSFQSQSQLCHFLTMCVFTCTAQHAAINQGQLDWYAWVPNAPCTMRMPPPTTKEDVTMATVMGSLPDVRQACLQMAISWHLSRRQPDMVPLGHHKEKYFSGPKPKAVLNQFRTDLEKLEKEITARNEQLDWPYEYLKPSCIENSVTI
#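 Purified human 12hLO at 150 nM in 25 mM Hepes, 0.01% Triton X-100, pH 7.0, preincubated 15 min at room temperature with compound. Reaction started with 40 uM arachidonic acid, 30 min at room temperature. Hydroperoxide measured by Fe-xylenol orange, 573/405 nm absorbance ratio.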
# DT40 TDP1 no CPT: qHTS for Inhibitors of human tyrosyl-DNA phosphodiesterase 1 (TDP1): qHTS in cells in absence of CPT. hit rate 15% among 420,000. Potency, µM (titrated, usually from 46.2 µM), for inactives: at the highest dose activity change, negative = growth inhibition, most hits filed as inhibitors. DT40 Tdp1-/- hTDP1 cells, no CPT, ATP luminescence, 48 h; further: potency means the concentration at half of the fitted maximal effect; nearly all actives have a fitted effect of over 55% in size
#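 Growth of hTDP1-complemented DT40 Tdp1-knockout cells is measured by ATP luminescence after at least 48 hr compound exposure at 37 °C, with DMSO substituting for the 20 nM CPT used in the parallel screen.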
# DT40 TDP1 CPT: growth inhibition of DT40 Tdp1-/-;hTDP1 cells with camptothecin (screen for TDP1 inhibitors); chicken DT40 Tdp1-/-;hTDP1 cells + 20 nM CPT, ATP luminescence, 48 h; Potency, µM (highest dose often 46.2 µM), inactives show top-dose activity change, negative = growth inhibition, usual class: inhibitors; hit rate 12% among 420,000; further: potency means the concentration at half of the fitted maximal effect; nearly all actives have a fitted effect of over 55% in size
#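 Chicken DT40 Tdp1-/- cells complemented with human TDP1, 400 cells/well, exposed to compounds plus 20 nM camptothecin for at least 48 h at 37 C; viability read as ATP content by CellTiter-Glo luminescence.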
# HT1080-NT tox: kills 2HG-producing HT-1080-NT fibrosarcoma cells | Potency, µM (highest dose often 46.1 µM), without a hit: top-dose activity, negative = less viability, hits mostly cytotoxic | HT-1080-NT fibrosarcoma viability, CellTiter-Glo ATP luminescence, 48 h | AID 686970 | hit rate 1.6% among 360,000;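 further: NT is the 2HG producing partner of a matched IDH1 knockdown line; potency means the concentration at half of the fitted maximal effect; 0% = DMSO-treated cells and -100% = media-only wells without cells; nearly all actives have a fitted effect of over 55% in size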
#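 Luminescent CellTiter-Glo readout after 48 hours of compound exposure at 37 degrees C defined viability of HT-1080-NT cells. Activity was normalized to DMSO wells and cell-free media wells; concentration-response curves were fitted and assigned curve classes.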
# * hit, by the source's call; ? = inconclusive; · = no result given; [ ] = remark or other dose. Unless noted, the call rests on the fitted dose curve; in most records, active means well fitted curve in the direction sought with a large enough effect; inconclusive means small, poorly fitted or top-dose-only effect, or another doubt; inactive means no such curve, though single readings can be large; an effect the other way counts as inactive or inconclusive. Unless noted, on the % scale 0 is the no-effect control and ±100 the full control effect.
SMILES,HT1080 IDH1KD tx,IL1B secr inh,12-LOX inh,DT40 TDP1 no CPT,DT40 TDP1 CPT,HT1080-NT tox
CC1=NN(c2ccccc2)C(=O)/C1=C\C=C1\N(C)c2ccccc2C1(C)C,-1.6%,-13.4,-23.4%,23.1µM*,?,-2.7%
Cc1cc(C(F)(F)F)nc(SC(C(=O)O)c2ccccc2)n1 (stereo not given),·,·,11.2µM*,·,·,·
Nc1ccc(Nc2nc3ccccc3[nH]2)cc1,-2.6%,?,2.4%,-20.3%,31.7%,-9.2%
Cc1nc(C(=O)NC2CC2)sc1C1(C)CC(c2ccccc2)=NO1 (stereo not given),-6.9%,0.9,1.4%,-21.8%,-15.9%,1.9%
COc1ccccc1C(=O)N1CCN(C(=O)[C@H]2O[C@@H](n3cnc(C(N)=O)n3)[C@H](O)[C@@H]2O)CC1,·,·,-2.1%,·,·,·
CCCCN1CC(c2nc3ccccc3n2CCCCOc2ccccc2C)CC1=O (stereo not given),·,·,-24.0%,5.8µM*,7.31µM*,·
O=[N+]([O-])c1ccc(Cl)cc1Sc1nc2ccccc2o1,5.1%,-58.2*,-0.1%,?,?,-3.5%
CCn1c(SC(C)C(=O)NCC2CCCO2)nc2scc(-c3ccccc3)c2c1=O (stereo not given),1.1%,-2.9,4.6%,?,18.4µM*,-2.2%
Cc1ccc(NC(=O)CSc2cn(CC(=O)N3CCCCCC3)c3ccccc23)cc1,·,·,-2.9%,?,-23.2%,·
CCOC(=O)c1ccc(NC(=O)c2sc(NC(=O)c3ccccc3)c(C(=O)OCC)c2C)cc1,·,·,27.1%,·,·,·
Cc1cccc(-c2nc3ccccc3c(=O)n2NC(=S)N(C)C)c1,0.0%,-1.6,?,8.2µM*,9.2µM*,0.2%
CCN(CC)CCn1c2c(c(SCC(=O)Nc3ccc(C(C)C)cc3)nc1=O)CCCC2,0.4%,-50.3*,-4.8%,?,?,-1.9%
Cc1ccc(-c2nc3cc(C)c(Br)c(C)n3c2Cc2ccccc2)cc1,-27.6%,24.2,-18.5%,7.31µM*,2.31µM*,-23.8%
O=C(OCc1cccc(C(F)(F)F)c1)c1cc([N+](=O)[O-])ccc1N1CCOCC1,-21.9%,-59.9*,-10.8%,?,?,-14.9%
CCOC(=O)C1=C(C)OC(=Cc2ccccc2)C1=O,-0.1%,31.6,-23.7%,0.0092µM*,-105.8%,7.7%
COc1cc(NC(=O)CN2c3cccc4cccc(c34)S2(=O)=O)cc(OC)c1OC,?,-13.3,285.9%,20.6µM*,?,-10.9%
CCN(CC)CCNc1ccc(C)c2sc3ccc(O)cc3c(=O)c12,?,-100.8*,?,0.146µM*,0.164µM*,-22.9%
Oc1c(C(c2ccccn2)N2CCC(Cc3ccccc3)CC2)cc(Cl)c2cccnc12 (stereo not given),20.6µM*,-106.1*,?,2.91µM*,4.11µM*,?
COC(=O)c1c(NC(=O)c2cc(=O)c3cc(C)cc(C)c3o2)sc2c1CCC2,·,·,-20.6%,-3.0%,-5.1%,·
COc1cccc(CNC(=O)Cn2cccc2C(=O)c2ccccc2)c1,·,·,-26.1%,-11.4%,-13.9%,·
O=C(CCS(=O)(=O)C1CCCC1)NCC1CN(Cc2ccccc2)CCO1 (stereo not given),·,·,8.7%,·,·,·
CCCCc1ccc(NC(=O)CN2C(=O)C3CCCCC3C2=O)cc1 (stereo not given),-2.3%,-75.9*,-1.0%,?,?,-7.4%
COC(=O)c1cc(=O)n(Cc2ccco2)c(=Nc2ccc(F)cc2)s1,?,-18.3,·,?,20.6µM*,23.1µM*
CN(C(=O)Cn1cc(S(=O)(=O)Cc2ccccc2Cl)c2ccccc21)c1ccccc1,·,·,?,20.6µM*,20.6µM*,·
CC(C)c1ccc(/C=C/c2[nH]c(=O)[nH]c(=O)c2[N+](=O)[O-])cc1,?,-82.0*,?,?,-25.3%,-1.8%
SMILES,HT1080 IDH1KD tx,IL1B secr inh,12-LOX inh,DT40 TDP1 no CPT,DT40 TDP1 CPT,HT1080-NT tox
CCOC(=O)c1c(C)[nH]c(C(=O)OCC(=O)Nc2ccc(Cl)cn2)c1C,-23.7%,32.8,343.6%,-1.8%,-0.6%,-1.2%
CCOc1cc2[nH]c(=O)n(Cc3ccc(C(=O)N4CCN(c5cccc(Cl)c5)CC4)cc3)c(=O)c2cc1OCC,·,·,?,2.59µM*,3.66µM*,·
CCCOc1ccccc1Oc1ncccc1CNC(=O)Nc1cccnc1,·,·,23.1%,·,·,·
O=C(NNC(=O)c1ccc(Cl)cc1Cl)Nc1ccccc1,29.9%,-18.6,-12.6%,-5.3%,-0.8%,29.4%
COc1ccc(S(=O)(=O)N2CC=C(c3ccccc3)CC2)cc1OC,-17.9%,4.1,3.1%,23.1µM*,?,-14.9%
COc1ccc(-c2cnnc(N/N=C/c3c(C)nn(-c4ccccc4)c3Cl)n2)cc1,?,-3.1,24.8%,5.17µM*,3.66µM*,10.3%
COc1ccc(NC(=O)CSc2nc(CCSC)c(C)[nH]2)cc1,·,·,-10.5%,·,·,·
CCn1c(COc2ccc(=O)n(-c3ccccc3)n2)nnc1SCc1ccccc1C,-0.5%,-8.4,0.0%,?,16.4µM*,-0.5%
COc1ccc(CCCNC(=O)C2Cc3c(-c4ccccc4)ccnc3O2)cc1 (stereo not given),?,-22.0,3.0%,5.8µM*,6.51µM*,8.2µM*
Cc1ccc(-n2ncc3c(N4CCN(CCO)CC4)ncnc32)cc1Cl,·,·,?,?,11.6µM*,·
CCOc1ccc(NC(=O)CSc2nc(=O)[nH]c3c2CCC3)cc1,·,·,-30.5%,?,?,·
CC(=O)NCCNC(=O)CCc1ncc(-c2ccccc2F)o1,·,·,15.2%,·,·,·
CCc1ccc(C(=O)N(Cc2ccncc2)C2CC2)s1,·,·,-9.8%,·,·,·
CC(=O)C1CCC2C3CCC4=CC(=O)C=CC4(C)C3CCC12C (stereo not given),-14.2%,-8.4,5.4%,11.6µM*,20.6µM*,-12.1%
O=C(c1ccc(O)c(Br)c1)c1cc(Br)ccc1O,?,25.2,?,?,?,5.8µM*
CCOc1ccc(NC(=O)c2ccc(NC(=O)c3ccc(CN4CCOCC4)cc3)cc2)cc1,-11.3%,0.0,-8.5%,-18.2%,-5.3%,2.1%
Cc1cccc(NC(=S)NCCc2ccccc2)c1C,-9.2%,-21.0,?,?,25.9µM*,-6.3%

# Assay outcomes from PubChem BioAssay.
